# Bioassay records (PubChem BioAssay)
# Sampled rows, rich in hits. Any-hit rate of the full collection: about 10%.
# JMJD2A Tudor – inhibitors of human JMJD2A Tudor domain. O75164. AlphaScreen JMJD2A-Tudor / H3K4me3 peptide binding. Potency, µM (highest dose often 114 µM), inactives show top-dose activity change, negative = inhibition, actives largely listed as inhibitors. 390,000 tested, 4.4% active; also: % is scaled to controls: 0 for no effect and ±100 for the full control effect; nearly all actives have a fitted effect of over 50% in size
# BAZ2B inh – BAZ2B (human) inhibition; AlphaScreen BAZ2B-H3K14Ac peptide displacement; Potency, µM (doses to about 114 µM), for inactives: top-dose activity change, negative = inhibition, most hits filed as inhibitors; 360,000 tested, 4.4% active; AID 504333; also: % is scaled to controls: 0 for no effect and ±100 for the full control effect; nearly all actives have a fitted effect of over 60% in size
#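 BAZ2B (50 nM) with biotin-H3(5-23)K14Ac peptide (50 nM) in PBS pH 7.4, 0.01% Tween-20, preformed 30 min, then compound 30 min at room temperature; top concentration 110uM. AlphaScreen streptavidin donor/nickel chelate acceptor beads (10 ug/mL final), 20 min dark, signal read.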
# GLS inh – inhibitors of human glutaminase (GLS). GLS enzymatic activity, qHTS titration. 410,000 tested, 0.21% active. Potency, µM (highest dose often 45.5 µM), inactives show at the top dose activity change, negative = inhibition, hits mostly inhibitors. O94925; also: % is scaled to controls: 0 for no effect and ±100 for the full control effect
#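 Read-out is an Amplex red fluorescence increase coupled through glutamate oxidase and HRP, measured before and after 30 min room-temperature incubation. hKGA is in 45 mM KH2PO4 (pH 8.2) with 0.02% Tween-20; glutamine added as 1mM solution.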
# G9a block – blocks human histone lysine methyltransferase G9a | G9a H3K9 monomethylation, AlphaScreen, 2 h | Q96KQ7 | 350,000 tested, 8.8% active | Potency, µM (highest dose often 102 µM), inactives show at the highest dose activity, negative = inhibition, usual class: inhibitors; also: % is scaled to controls: 0 for no effect and ±100 for the full control effect; nearly all actives have a fitted effect of over 75% in size
# Target sequence (Q96KQ7 913-1193 limits assumed): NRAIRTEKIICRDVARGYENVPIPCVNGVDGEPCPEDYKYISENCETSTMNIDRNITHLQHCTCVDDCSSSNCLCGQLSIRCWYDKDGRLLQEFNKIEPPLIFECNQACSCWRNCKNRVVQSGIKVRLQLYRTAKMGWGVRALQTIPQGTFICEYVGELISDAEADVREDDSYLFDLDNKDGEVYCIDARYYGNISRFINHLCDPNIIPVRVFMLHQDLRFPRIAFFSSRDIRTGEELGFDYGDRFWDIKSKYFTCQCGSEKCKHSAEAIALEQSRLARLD
#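 AlphaScreen detection with an anti-monomethyl H3K9 antibody quantified product after a 2 h room-temperature reaction containing 500 nM biotinylated H3K9 peptide, 20 µM SAM and 20 nM enzyme, which had been preincubated 15 min with compound.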
# HP1b binding inh – blocks HP1-beta chromodomain binding to methylated histone tails; AlphaScreen HP1-beta / biotin-H3K9me3 peptide binding; Potency, µM (series often up to 114 µM), without a hit: top-dose activity change, negative = inhibition, hits mostly inhibitors; 390,000 tested, 0.56% active; AID 540317; P83916; also: nearly all actives have a fitted effect of over 70% in size
# Target sequence (P83916 whole entry, looked up): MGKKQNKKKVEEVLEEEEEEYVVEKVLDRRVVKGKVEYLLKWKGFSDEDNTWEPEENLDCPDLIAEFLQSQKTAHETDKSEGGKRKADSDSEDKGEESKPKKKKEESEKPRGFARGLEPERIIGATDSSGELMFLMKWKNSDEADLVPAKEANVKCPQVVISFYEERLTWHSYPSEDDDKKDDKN
#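 AlphaScreen: HP1-beta (50 nM) preformed 30 min with biotin-H3(1-18)K9me3 peptide (50 nM) in PBS pH 7.4, 0.01% Tween-20. Compound added for 30 min at RT, then streptavidin donor/nickel chelate acceptor beads (10 ug/mL) for 30 min.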
# An asterisk follows results filed as active; ? = inconclusive; . = no result shown; [ ] = remark or other dose. Calls follow the shape of the dose curve; as a rule, active = well fitted curve in the direction sought with a large enough effect; inconclusive = small, poorly fitted or top-dose-only effect, or another doubt; inactive = no such curve, though single readings can be large; an effect the other way counts as inactive or inconclusive. Potency is read from the fitted curve at half-maximal effect.
SMILES,JMJD2A Tudor,BAZ2B inh,GLS inh,G9a block,HP1b binding inh
COc1cc(OC)c(-c2c3cc(O)c(=O)cc-3oc3cc(O)c(O)cc23)cc1OC,1.12µM*,1.12µM*,-10.9%,10µM*,-89.7%
Cc1ccc([N+](=O)[O-])cc1N=C(c1ccc([N+](=O)[O-])cc1)N1CCOCC1,79.4µM*,?,-12.4%,-18.8%[59 µM],?
Cc1cnc(C(=O)OCc2nc3ccsc3c(=O)[nH]2)cn1,56.2µM*,50.1µM*,14.1µM*,16.4%[12.7 µM],-24.8%
COc1ccccc1CN1C(=S)SC(C)(C)C1NO (centres undefined),-3.2%,-4.6%,-8.0%,12.5%[12.7 µM],30.3%
CCN1CCN(c2ccc(S(=O)(=O)N3CCOCC3)cc2NC(=O)c2ccccc2SC)CC1,-9.0%,-4.0%,-2.7%,31.6µM*,14.2%
CCN1CCCC1CNC(=O)c1ccc2c(=O)n(CCOC)c(=O)[nH]c2c1 (centres undefined),-9.2%[57.1 µM],-2.9%,1.1%,-8.3%[2.33 µM],38.3%
O=C(Cc1ccc([N+](=O)[O-])cc1)N1CCCc2ccccc21,-12.0%[11.4 µM],-31.9%,-4.5%,1.8%[59 µM],16.1%
CCOc1ccc(-c2nnc(-c3ccc(OC)cc3)o2)cc1,-3.1%,-1.0%,-13.0%,-38.9%[59 µM],30.4%
CCOc1ccc(/C=N/N2CCN(Cc3ccccc3)CC2)cc1,?,50.1µM*,-11.9%,39.8µM*,?
CC1CCCCC12NC(=O)N(Cn1nnc3ccccc3c1=O)C2=O (centres undefined),-9.0%,21.5%,-9.5%,9.4%,20.5%
Cc1ccc(-n2c(CCc3ccccc3)n[nH]c2=S)cc1C,?,-31.3%,?,2µM*,6.5%
Cc1nc2cc(-c3ccc(Cl)cc3)nn2c(NCCN(C)C)c1C,-34.3%,-34.9%,-4.3%,70.8µM*,11.6%
NCCc1nnc(SCC(=O)Nc2ccc(Br)cc2)o1,-2.3%,-17.5%,-2.0%,?,53.2%
O=C(Nc1nccs1)c1ccc(Br)c(S(=O)(=O)N2CCCC2)c1,-10.3%,-19.5%,-1.2%,-3.4%,33.8%
Nc1c(C(=O)c2ccccc2)sc2nsc(SCCN3CCCC3)c12,79.4µM*,?,5.6%,.,-3.9%
COc1ccc(C2c3c(n(C)c4ccccc34)C(=O)N2CC(=O)Nc2ccc(F)cc2)cc1 (centres undefined),4.8%,-5.1%,-1.1%,5.5%[59 µM],38.4%
COC(=O)CCc1c(C)[nH]c(C(=O)OCc2ccccc2)c1C,?,50.1µM*,9.7%,?,-37.7%
COc1ccc2cc3cc(C(=O)Nc4cc(C)c(Cl)cc4OC)oc3nc2c1,-13.3%,.,-8.4%,-4.0%[59 µM],3.6%
Cc1ccccc1Cn1c(=O)n(CCCC(=O)NCc2ccco2)c(=O)c2sccc21,-19.7%,5.0%,4.9%,19.6%,4.4%
O=C(NC1CCCC1)C(c1ccc(F)cc1)N(Cc1ccc(F)cc1)C(=O)CCl (centres undefined),-23.2%,7.6%,7.7%,44.7µM*,20.8%
c1ccc2c(c1)ncn2CCn1cnc2ccccc21,12.2%[57.1 µM],12.6%,-3.0%,9.1%[59 µM],53.1%
O=C(CSc1ccc([N+](=O)[O-])cn1)Nc1ccccc1N1CCOCC1,-27.2%,-25.2%,3.4%,39.8µM*,15.6%
COc1cc(S(=O)(=O)N2CC(=O)Nc3ccccc32)ccc1NC(C)=O,-11.6%,0.6%,-1.5%,39.8µM*,26.1%
CCOc1ccc(-n2c(-c3ccco3)n[nH]c2=S)cc1,5.62µM*,?,10.0%,3.16µM*,?
CC(C)CN1CCN(Cc2cccn2-c2ccc(Cl)cn2)CC1CCO (centres undefined),-24.6%,-5.0%,-4.8%,?,23.7%
COc1cc(O)c(C(=O)/C=C/c2ccc(OC)c(O)c2)c(OC)c1,.,.,.,-48.9%[2.33 µM],.
CNC(=O)c1nnsc1S(=O)(=O)c1ccc(Cl)cc1,1.4%,-14.6%,4.2%,14.1µM*,-14.7%
CSC1=NSC2=NC(=O)/C(=C\c3coc4ccccc4c3=O)C(=N)N12,3.4%,?,28.1%,?,41.3%
